# PubChem BioAssay AID743279 (National Center for Advancing Translational Sciences (NCATS), 2014)
# Hit rate of the full screen: of about 360,000 compounds, about 17,000 (4.7%) were called active. About 5% were inconclusive and are not listed. No stated cut-off is given here; in the data, active means activity change below about -50%; inconclusive means mostly about -30% to -49%; inactive means weaker than that. Shown is part of a subset that was picked to be rich in actives.
# Assay: qHTS for Inhibitors of Inflammasome Signaling: IL-1-beta AlphaLISA Primary Screen
# Conditions: THP-1 LPS/ATP IL-1B secretion, 16 h; at 57.5 µM, active compounds read low
# Outline: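 Secreted IL-1B measured by AlphaLISA bead assay after 16 h compound exposure of THP-1 cells; compounds (final up to 57.5 uM) added 1 h before LPS (250 ng/mL) and ATP (1.25 mM) stimulation; lower signal means less secretion.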
# On the % scale 0 is the no-effect control and ±100 the full control effect.
row,Compound,activity change
1,CSc1ncccc1C(=O)N1CCCC(Nc2ccc(F)c(F)c2)C1 (stereo not drawn),43.2% (inactive)
2,COc1ccc(N2c3ccccc3CN(Cc3ccccc3)[C@@H](C)[C@H]2Cc2ccc(-c3ccccc3)cc2)cc1,43% (inactive)
3,Cc1c(NC(=O)CSc2nnc(-c3cccnc3)n2N)c(=O)n(-c2ccccc2)n1C,25.5% (inactive)
4,N#Cc1ccc(OCc2nnc(-c3ccc([N+](=O)[O-])cc3)o2)cc1,-1.57% (inactive)
5,CCCNC(=O)CCc1c(C)nc2c(c(C)nn2-c2ccccc2)c1C,-2.57% (inactive)
6,CCOC(=O)C1CCCN(C(=O)c2cccc3ccccc23)CC1 (stereo not drawn),61.7% (inactive)
7,Cc1nc(-c2ccc(F)cc2)c(CC(=O)Nc2cccc(S(=O)(=O)N3CCOCC3)c2)s1,-11.9% (inactive)
8,COC(=O)[C@@]12C[C@@H](CC(=O)N3CCC(c4ccccc4)CC3)C(=O)N(Cc3ccccc3)C1=CCC(C)(C)C2,-70.2% (active)
9,COC(=O)COc1ccc2c(c1C)O/C(=C\c1ccco1)C2=O,-8.17% (inactive)
10,O=C(NC1CCCCC1)C1CCC(CNS(=O)(=O)c2ccccc2)CC1 (stereo not drawn),-6.12% (inactive)
11,O=C(Nc1nnc([C@H]2C[C@H](O)[C@@H](CO)O2)s1)c1cccc(Cl)c1,25.3% (inactive)
12,COc1ccc(/C=N/NC(=O)Cn2cc(C(F)(F)F)ccc2=O)cc1,-1.55% (inactive)
13,O=C(c1ccc(CS(=O)Cc2ccccc2Cl)o1)N1CCN(c2ccccc2)CC1 (stereo not drawn),-50.4% (active)
14,COc1ccccc1CNCc1cccs1,10.3% (inactive)
15,Cc1n[nH]c(=O)c2c(NC(=O)CSc3ccccc3F)oc(C)c12,-0.579% (inactive)
16,CCCCCCN1C[C@@H](O)[C@H](n2cc(COC(=O)c3ccccc3)nn2)C[C@@H]1c1ccc(Cl)cc1,6.67% (inactive)
17,O=C(CSc1nc2cccc(F)c2c(=O)n1-c1ccccc1)Nc1ccc2c(c1)CCC2,0% (inactive)
18,CCN1/C(=C\c2ccc3ccccc3[n+]2CC)Sc2cc(C)ccc21,-99.7% (active)
19,Cc1ccc(-c2nc(CSCC(=O)NC3CCN(Cc4ccccc4)CC3)c(C)o2)cc1,-64.8% (active)
20,COc1ccc(-n2ncc3c(SCC(=O)NNC(C)=O)ncnc32)cc1,-3.94% (inactive)
21,CC(NC(=O)c1ccccc1)C(=O)OCC(=O)Nc1cccc(S(=O)(=O)N2CCCC2)c1 (stereo not drawn),-0.602% (inactive)
22,O=C(C1CCCO1)N1CCN(C(=O)C23CC4CC(CC(C4)C2)C3)CC1 (stereo not drawn),9.67% (inactive)

row,Compound,activity change
1,CCc1noc(C)c1C(=O)Nc1nc(-c2ccccc2)cs1,61.4% (inactive)
2,COC(=O)[C@@]12C[C@@H](CC(=O)N3CCCCC3)C(=O)N(Cc3ccc4c(c3)OCO4)C1=CCC(C)(C)C2,-13.6% (inactive)
3,O=C1C[C@@H]2c3c(cccc3CN1Cc1ccccc1)C[C@@H](O)[C@H]2O,16.3% (inactive)
4,O=C(Nc1ccn(CCCNCc2ccc3[nH]ccc3c2)c(=O)n1)OCc1ccccc1,-20.2% (inactive)
5,Cc1nnc(SCC(=O)N2c3ccccc3C(C)(c3ccc(Cl)cc3)CC2(C)C)s1 (stereo not drawn),-71.6% (active)
6,CCN(CC)CCCNC(=O)c1cc2c(=O)[nH]c3ccc(C)cc3c2s1,-65.6% (active)
7,COc1ccc(-c2nc3ccccc3c(=O)n2CCc2ccc(O)cc2)cc1,-13% (inactive)
8,Cc1cccc(N2CCN(C(=O)c3cccc(N4C(=O)C5C6C=CC(C6)C5C4=O)c3)CC2)c1C (stereo not drawn),-52.9% (active)
9,COc1ccc2nc(-c3ccccn3)ccc2c1,19.8% (inactive)
10,Cc1ccc(S(=O)(=O)N2CCCC2C(=O)OCc2nc3sc(C)c(C)c3c(=O)[nH]2)cc1 (stereo not drawn),-4.97% (inactive)
11,Cc1cccc(C)c1NC(=O)CNC(=O)c1c(C)nn(-c2ccccc2)c1C,-13.7% (inactive)
12,c1ccc2c(NCC3CCCO3)nc(-c3ccncc3)nc2c1 (stereo not drawn),-27.3% (inactive)
13,CC1(C(=O)NS(=O)(=O)Cc2cccc(Cl)c2)CCN1C(=O)Cc1ccccc1 (stereo not drawn),3.48% (inactive)
14,O=C1OC(Cc2ccccc2)C(c2ccccc2)C1=O (stereo not drawn),-4.65% (inactive)
15,O=C(CN1C(=O)NC2(CCCCCC2)C1=O)NCc1ccc(F)cc1,-13.3% (inactive)
16,CC(C)(C)c1cc(P(=O)(c2ccccc2)c2ccccc2)ccc1O,-66.1% (active)
17,COc1cc(OC)c(C(=O)NC2CC(C)(C)NC(C)(C)C2)cc1OC,0% (inactive)
18,COc1ccc(C(=O)O/N=C(\N)Cc2ccc(Cl)cc2Cl)cc1OC,-58.9% (active)
19,CC(C)c1cc(C(=O)NC2CCCCCC2)c2ccccc2n1,0.331% (inactive)
20,CCOC(=O)CNc1nc(Cl)nc(Nc2ccccc2)n1,-67.7% (active)
21,Cc1cccc(-c2cnc(C(O)c3ccc4ccccc4c3)[nH]2)c1 (stereo not drawn),0% (inactive)
22,Nc1ncnc2c1ncn2[C@@H]1O[C@H](C(=O)NS(=O)(=O)c2c(Cl)nc3sccn23)[C@@H](O)[C@H]1O,-13.5% (inactive)

row,Compound,activity change
1,Cc1ccc(OCC(=O)NC(C)c2ccccc2)cc1C (stereo not drawn),9.86% (inactive)
2,CCCc1cc(=O)oc2c(C)c(OC(C)C(=O)NCC(O)c3ccccc3)ccc12 (stereo not drawn),-14.8% (inactive)
3,O=c1[nH]c(CCl)nc2cc(-c3ccc(Cl)cc3)sc12,-93.8% (active)
4,Cc1cccc(N2CCN(C(=O)COCc3cc(-c4ccc5c(c4)OCO5)on3)CC2)c1C,-0.251% (inactive)
5,COC(=O)CC(CC(=O)OC)n1cccc1,4.98% (inactive)
6,Cc1ccnc(SC2CC(=O)N(c3ccccc3)C2=O)n1 (stereo not drawn),-12.7% (inactive)
7,Cc1ccc(Cc2nnc(SCC(=O)Nc3ccccc3C)[nH]c2=O)cc1,19.7% (inactive)
8,COC(=O)c1cc(NC(=O)Cc2ccccc2[N+](=O)[O-])ccc1Cl,11.8% (inactive)
9,c1ccc2c(c1)OC1OC2Oc2ccccc21,10.9% (inactive)
10,COc1ccccc1OCCC(=O)OCC(=O)NCc1ccccc1,18% (inactive)
11,CCN1CCN(c2ccc([N+](=O)[O-])cc2C(=O)c2ccc(Cl)cc2)CC1,-7.81% (inactive)
12,COc1ccc(Cl)cc1-n1c(=S)sc2c(=O)n(-c3ccc(F)cc3)c(SCC(=O)O)nc21,14.4% (inactive)
13,O=C(Nc1ccncc1)c1ccc([N+](=O)[O-])cc1Cl,-15% (inactive)
14,COc1cc(/C=N/NC(=O)Cc2ccccc2)cc(OC)c1OC,11.4% (inactive)
15,CCOC(=O)C1C(=O)C=C(c2ccc(OC)cc2)CC1c1ccco1 (stereo not drawn),-62.8% (active)
16,CCN(CC)CC1(O)CCN(C(=O)c2ccc(Cl)c(Cl)c2)CC1,12.6% (inactive)
17,O=C(Nc1ccc(Cl)c(C(F)(F)F)c1)C1Cc2c(-c3ccccc3Oc3ccccc3)ccnc2O1 (stereo not drawn),-13.9% (inactive)
18,CNC(=S)N/N=C/c1cn(Cc2ccc(C)cc2)c2ccccc12,-7.55% (inactive)
19,CCOC(=O)c1nnn(CC(=O)Nc2cccc(F)c2)c1C(=O)OCC,-64.5% (active)
20,COc1ccc2nc(SCC(=O)Nc3c(C)cc(C)cc3C)[nH]c2c1,15.5% (inactive)
21,CC(=O)Nc1ccc(NC(=O)COc2ccc(-c3ccccc3)cc2)cc1,-15.4% (inactive)
22,CCN1C(=O)[C@H]2[C@@H](c3ccc(C(F)(F)F)cc3)N[C@]3(CCCN(Cc4ccc(Br)cc4)C3=O)[C@H]2C1=O,-19.9% (inactive)

row,Compound,activity change
1,COCCCN(C(=O)Cn1ncc2c(=O)oc3ccc(C)cc3c21)C(C)c1ccncc1 (stereo not drawn),7.95% (inactive)
2,Cc1ccccc1NC(=O)CSc1nc2ccc(Nc3nc(N4CCOCC4)nc(N4CCOCC4)n3)cc2s1,0% (inactive)
3,CCC(C(=O)OCCN(CC)CC)c1ccccc1 (stereo not drawn),-16.3% (inactive)
4,CCCCCCSc1ccc(-c2nc3ccc(Cl)cn3c2NCc2ccccc2)cc1,-8.09% (inactive)
5,CCc1cc2c(N3CCN(c4nnc(CC)s4)CC3)ncnc2s1,-71.6% (active)
6,CCCCCCn1c(=O)n2n(c1=O)C[C@]1(OC(=O)NCc3ccc(OC)c(OC)c3)CN(S(=O)(=O)c3ccc(C)cc3)C[C@]1(O)C2,-2.71% (inactive)
7,COc1ccc2sc(-c3ccc(N(C)C)cc3)c(C#CCO)c2c1,-3.05% (inactive)
8,O=C1CSC(=S)N1/N=C/c1ccc(O)c([N+](=O)[O-])c1,23.5% (inactive)
9,O=C(N[C@@H](Cc1ccccc1)C(=O)OCc1ccccc1)c1nc[nH]c1C(=O)NC1CCNCC1,-10% (inactive)
10,CCc1nc(Nc2ccc(NC(C)=O)cc2)c2oc3ccccc3c2n1,-1.52% (inactive)
11,Cc1cc2cc3n(c2nn1)N=C(Cl)CC3,-81.1% (active)
12,CN(CC(=O)Nc1ccccc1[N+](=O)[O-])Cc1ccc(Br)cc1,-6.83% (inactive)
13,CCOc1ccccc1NS(=O)(=O)c1c[nH]c(C(=O)OC)c1,5.96% (inactive)
14,Cc1cc2c(cc1C)NC1(C[C@H]3CCC(=O)N4CC[C@@H](C1)[C@@H]34)C(=NC(C)(C)CC(C)(C)C)N2 (stereo partly drawn),1.01% (inactive)
15,CC(C(=O)NCCc1ccc(S(N)(=O)=O)cc1)N1C(=O)CC(C)(C)Sc2ccccc21 (stereo not drawn),25.8% (inactive)
16,OC(c1ccc(F)cc1)c1ncc(-c2cccc(C(F)(F)F)c2)[nH]1 (stereo not drawn),-20.2% (inactive)
17,CC(OC(=O)CNC(=O)c1ccc(Cl)c([N+](=O)[O-])c1)C(=O)NCc1ccco1 (stereo not drawn),-52.2% (active)
18,CCCCCc1ccc(-c2ccc(C(=O)O)cc2)nc1,46.9% (inactive)
19,CC1CN(C(=O)c2ccc([N+](=O)[O-])s2)CC(C)O1 (stereo not drawn),22.4% (inactive)
20,CCOC(=O)Nc1ccc(S(=O)(=O)N(C)C(C)C)cc1,24% (inactive)
21,CCCCCCCCCCCCCCCC(=O)OC/C=C(C)/C=C/C=C(C)/C=C/C1=C(C)CCCC1(C)C,-8.52% (inactive)
22,COc1ccc(OC)c(C(=O)c2coc3ccc(OC)cc23)c1,5.54% (inactive)
